DT40 TDP1 no CPT – qHTS for Inhibitors of human tyrosyl-DNA phosphodiesterase 1 (TDP1): qHTS in cells in absence of CPT; DT40 Tdp1-/- hTDP1 cells, no CPT, ATP luminescence, 48 h; Potency, µM (doses to about 46.2 µM), for inactives: top-dose activity change, negative = growth inhibition, hits mostly inhibitors; hit rate 15% among 420,000; AID 686978, 2013; further: nearly all actives have a fitted effect of over 55% in size
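Readout: luminescence from CellTiter-Glo after 30 min in the dark at RT. Cells: DT40 Tdp1-/- with stable hTDP1, 400/well. Exposure: compounds alone, ≥48 hr, 37 °C.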
KB-V1 cytotox – KB-V1 MDR subline cytotoxicity; hit rate 3.4% among 400,000; AID 1347076; KB-V1 MDR cells viability, CellTiter-Glo, 72 h; Potency, µM (top dose mostly 46.1 µM), actives largely listed as cytotoxic; further: nearly all actives have a fitted effect of over 60% in size
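Cells of the MDR subline KB-V1 are plated, dosed with compound at multiple concentrations, and incubated 72 h at 37 degrees C; CellTiter-Glo is then added and luminescence read after 10 min.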
DT40 TDP1 CPT – DT40-hTDP1 cell growth loss with CPT; chicken DT40 Tdp1-/-;hTDP1 cells + 20 nM CPT, ATP luminescence, 48 h; hit rate 12% among 420,000; AID 686979; Potency, µM (top dose mostly 46.2 µM), for inactives: at the highest dose activity change, negative = growth inhibition, most hits filed as inhibitors; further: nearly all actives have a fitted effect of over 55% in size
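Chicken DT40 Tdp1-/- cells stably complemented with human TDP1 were seeded at 400 cells/well in medium containing 20 nM camptothecin, exposed to pin-transferred compounds, and grown at 37 °C for at least 48 hr. Viability was read as ATP luminescence.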
KB-3-1 cytotox – kills parental KB-3-1 adenocarcinoma cells. KB-3-1 viability, CellTiter-Glo ATP luminescence, 72 h. Potency, µM (doses to about 46.1 µM), actives largely listed as cytotoxic. hit rate 1.4% among 400,000. AID 1347075; further: nearly all actives have a fitted effect of over 60% in size
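Parental KB-3-1 adenocarcinoma cells in phenol-red-free DMEM with 10% FBS were pin-treated with compounds at several concentrations, incubated 72 h at 37 °C, and viability read by CellTiter-Glo luminescence; concentration-effect curves were fitted after normalization.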
HT1080-NT tox – kills 2HG-producing HT-1080-NT fibrosarcoma cells. Potency, µM (doses to about 46.1 µM), inactives show at the top dose activity, negative = less viability, most hits filed as cytotoxic. hit rate 1.6% among 360,000. HT-1080-NT fibrosarcoma viability, CellTiter-Glo ATP luminescence, 48 h;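 further: NT is the 2HG producing partner of a matched IDH1 knockdown line; 0% = DMSO-treated cells and -100% = media-only wells without cells; nearly all actives have a fitted effect of over 55% in size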
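HT-1080-NT fibrosarcoma cells (2HG-overproducing), 750 cells/well in RPMI with 5% FBS, dosed after 2 h and incubated 48 h at 37C. CellTiter-Glo luminescence normalized to DMSO and no-cell wells; concentration-response curves fitted and classed.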
HT1080 IDH1KD tx – toxicity to HT-1080 IDH1 knockdown cells (counter line) | HT-1080 IDH1 knockdown viability, ATP luminescence, 48 h | Potency, µM (highest dose often 46.1 µM), without a hit: at the top dose activity, negative = toxicity, usual class: cytotoxic | hit rate 2% among 360,000;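 further: 0% = DMSO wells and -100% = cell-free medium wells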
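Luminescent ATP read-out (CellTiter-Glo, 10 min at room temperature) after 48 h compound exposure at 37 °C gave viability of IDH1-knockdown HT-1080 cells. Activity was normalised to DMSO and cell-free wells, then fitted as concentration-response curves.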
* = called active by the depositor; i = inactive; ? = inconclusive; nt = no result given; ! = a repeat was not active. Rows were chosen to be rich in hits. Some 19% of all compounds tested hit in one or more screens of this group. The call rests on the fitted dose curve; in most records, active means well fitted curve in the direction sought with a large enough effect; inconclusive means small, poorly fitted or top-dose-only effect, or another doubt; inactive means no such curve, though single readings can be large; an effect the other way counts as inactive or inconclusive. Unless noted, on the % scale 0 is the no-effect control and ±100 the full control effect; potency means the concentration at half of the fitted maximal effect.

SMILES | DT40 TDP1 no CPT | KB-V1 cytotox | DT40 TDP1 CPT | KB-3-1 cytotox | HT1080-NT tox | HT1080 IDH1KD tx
CCOC(=O)c1c(C)[nH]c(CCC(=O)NC(C)c2ccccc2)c1C (stereo unspecified) | 18µM* | nt | ? | nt | nt | nt
COc1ccc(NC(=O)C2CCN(c3cc(C)nc(-c4ccccc4)n3)CC2)cc1 | ? | i | ? | i | -5% | -26%
CO[C@@H]1[C@@H](OC2OC(C)C(OC3CC(C)(O)C(OC(=O)CC(C)C)C(C)O3)C(N(C)C)C2O)[C@@H](CC=O)C[C@@H](C)C(=O)/C=C\C2O[C@H]2C[C@@H](C)OC(=O)C[C@H]1OC(C)=O (stereo partly specified) | 3.2µM* | i | 5.6µM* | i | nt | nt
Cc1cc(C(=O)OCC(=O)N(C)c2ccccc2)c(C)o1 | -1% | i | -18% | i | 0% | -1%
C/C(=N\NC(=O)c1ccc(N2CCCC2=O)cc1)c1ccc(O)cc1O | 3.7µM* | i | 4.6µM* | ? | -25% | ?
COc1ccc2cc(OCC(=O)NNC(=O)Nc3ccc(C(C)=O)cc3)ccc2c1 | ? | i | ? | i | -6% | ?
Nc1c(N(CCC2=CCCCC2)C(=O)Cc2ccccc2F)c(=O)[nH]c(=O)n1Cc1ccccc1 | ? | i | 1% | i | 0% | 1%
COc1ccc2[nH]c3nc(SCc4nnc(-c5ccc(C)cc5)o4)nnc3c2c1 | 16µM* | ? | 26µM* | ? | ? | ?
COCC(C)N=C1NN=C(c2cc(C)n(Cc3ccccc3Cl)c2C)CS1 (stereo unspecified) | 12µM* | i | 13µM* | i | -15% | -22%
COc1ccc(-c2ccc3c(N)c(C(=O)c4ccc(OC)c(OC)c4)sc3n2)cc1 | 9.2µM* | i | 9.2µM*! | i | -7% | -1%
O=C(c1[nH]c(C(F)(F)F)nc1-c1ccccc1)N1CCN(c2ccccc2)CC1 | 4.1µM* | ? | 4.6µM* | 6.5µM* | ? | 2.1µM*
Cn1c2c(c3cnc4cc(Cl)ccc4c31)CN(Cc1ccc(Cl)cc1)CC2 | 7.1µM* | i | 7.9µM* | ? | nt | nt
CC(C)Cc1ccc(C(=O)Nc2ccc(Cc3ccncc3)cc2)o1 | ? | i | ? | i | -25% | -24%
CC1(C(=O)NCCC(F)(F)F)Cc2c(-c3ccccc3)ccnc2O1 (stereo unspecified) | 5.8µM* | 21µM* | 6.5µM* | ? | -16% | ?
O=C(Nc1ccncc1)C1CCN(S(=O)(=O)c2ccccc2)CC1 | ? | i | ? | i | -11% | -7%
Cc1ccc2nc(Cl)c3cc(C(=O)N4CCCCC4)sc3c2c1 | -101% | i | ? | i | nt | nt
Cn1c2ccccc2c2c(C(=O)N3CCN(c4ccccn4)CC3)cn(C3CCCC3)c(=O)c21 | 15µM* | i | ? | i | -26% | -16%
Cc1ccc(C2N(c3ccc(Cl)cc3)C(=O)N3CCCN23)cc1 (stereo unspecified) | 15µM* | i | ? | i | 1% | -2%
COCOCCn1cc(CN2CCS(=O)(=O)N(Cc3ccc(-c4ccc(F)cc4)cc3)C(C(C)C)C2=O)nn1 (stereo unspecified) | 18µM* | ? | ? | i | -15% | -30%
COC(=O)C1=C(C)N(Cc2ccccc2)C(=NCCc2c[nH]c3ccccc23)N[C@H]1c1ccccc1 | 21µM* | i | ? | ? | -17% | -21%
CC1=C(C(=O)Nc2cccnc2)C(c2ccc(F)cc2)n2nc(SCc3ccccc3F)nc2N1 (stereo unspecified) | -6% | i | -17% | i | nt | nt
Cc1ccc(C)c(N2CCN(C(=O)c3ccc(CS(=O)(=O)c4ccccc4C)o3)CC2)c1 | 18µM* | ? | 18µM* | ? | ? | 10µM*
COc1ccc(NC(=O)CSc2nc(C)c3c(c2C#N)CCCC3)cc1 | -12% | 4.6µM* | ? | i | 3% | 10%
Cc1ccc(COC(=O)c2ccc3ccccc3n2)cc1 | 2% | i | 8% | i | 16% | 20%
Cc1ccccc1NS(=O)(=O)c1ccc(C(=O)N2CCN(c3ccccn3)CC2)cc1 | 15µM* | ? | ? | i | -3% | 1%
COc1ccc(/C=C2\C(=O)ON=C2c2ccccc2)cc1OC | ? | i | 26µM* | i | 2% | -1%
COc1ccc(C(CC(=O)c2ccc(C)cc2)C(C#N)C#N)cc1OC (stereo unspecified) | 5.2µM* | ? | 4.1µM* | ? | 21µM* | 23µM*
COC(=O)C1=C(C)NC(C)=C([N+](=O)[O-])C1c1ccccc1C(F)(F)F (stereo unspecified) | 12µM*! | i | 17µM* | i | -16% | -20%
Cc1ccc(NS(=O)(=O)c2cc3c(cc2N2CCC2)NC(=O)CC3)cc1C | nt | i | nt | i | nt | nt
COc1ccccc1CNC(=O)Cn1c(=O)oc2cc(S(=O)(=O)NCc3ccccc3)ccc21 | 18µM* | i | 10µM* | ? | nt | nt
